Pf Dd2 growth – qHTS Primary assay for Inhibitors of Plasmodium falciparum Dd2 growth in vitro. Potency, µM (top dose mostly 28.9 µM), inactives show at the highest dose activity, negative = inhibition, usual class: inhibitors. 120,000 compounds, 4.3% hits. P. falciparum Dd2 growth, SYBR Green, 72 h; active = well fitted inhibition curve with a large enough effect;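 also: plate controls were DMSO vehicle for no effect and reference drug for full effect; nearly all actives have a fitted effect of over 65% in size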
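Readout: SYBR Green fluorescence, 485 nm excitation, 535 nm emission, after ~16 h lysis at 37C. Before that, Dd2-infected red cells (2.5% hematocrit) grew 72 h with compound, 29 uM top final concentration.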
Numbers without * were called inactive; [ ] = dose if it differs, or a comment. This is one part of a sample in which hits are shown more often than they occur. Potency is read from the fitted curve at half-maximal effect.

`FC1(c2nc(-c3ccccc3)no2)CCN(C2CCOCC2)CC1` gave Pf Dd2 growth -15.9%.
For O=C(C1CCC1)N1[C@H]2CC[C@@H]1c1cnc(-c3ccc(F)cc3)nc1C2 the results were Pf Dd2 growth 12.6µM*.
`COc1ccc(C(=O)NC[C@H]2C[C@@H]3CCN2C[C@@H]3c2cc(-c3ccc(N(C)C)cc3)nc(C)n2)cc1` gave Pf Dd2 growth inactive.
For CNC(=O)[C@@H]1C[C@H](n2cc(CNC(=O)Nc3cccc(Cl)c3)nn2)CN1 the results were Pf Dd2 growth 0.1%.
For CN1[C@@H](CCC(=O)NCc2cccs2)CNC(=O)[C@@H]2[C@H]1CCN2C1CCOCC1 the results were Pf Dd2 growth 5.6%[44.1 µM].
For CC[C@H]1CN2CC[C@H]1C[C@@H]2CNCc1ccc(OC)cc1 the results were Pf Dd2 growth 8.91µM*.
Screening CCCN[C@H]1C[C@@H](Cc2cc(COc3ccccc3)on2)C1(C)C returned Pf Dd2 growth inactive.
`Clc1cc(Cl)cc(NC2CNC2)c1` gave Pf Dd2 growth 22.4µM*.
CCN1CCN(Cc2nc3cc(NC(=O)c4cccc([N+](=O)[O-])c4)ccc3n2CC)CC1 was read as Pf Dd2 growth 7.94µM*.
Screening CN1CCN(C[C@H]2CN3CC[C@H]2C[C@@H]3CNC(=O)Nc2ccccc2)CC1 returned Pf Dd2 growth 21.4%[44.1 µM].
Cn1ccnc1CN1CCOC[C@H](Oc2ccccc2)C1 was read as Pf Dd2 growth -26.2%[44.1 µM].
`COc1cccc(CNC(=O)[C@@H]2C[C@@H](O)CN2C2CCN(C(=O)C(C)C)CC2)c1` gave Pf Dd2 growth -3.2%.
For O=C(C[C@@H]1O[C@H](CNC(=O)Nc2cccc(F)c2)[C@@H](O)[C@H]1O)Nc1ccccc1 the results were Pf Dd2 growth 17.5%[44.1 µM].
`COc1cc(CN(C(=O)C2CCC2)[C@H]2CCCCNC2=O)ccc1OCCc1scnc1C` gave Pf Dd2 growth -5.9%.
`Cn1cc(-c2cnc3[nH]cc(CC(=O)Nc4ccccc4Cl)c3c2)cn1` gave Pf Dd2 growth -18.9%[44.1 µM].
Screening Cc1ccc2c(n1)N(C)[C@H](CO)CCN(Cc1ccncc1)C2 returned Pf Dd2 growth 17.9%[44.1 µM].
For CCC1CCCCN1CCCNC(=O)c1ccc2c(c1)N(Cc1cccc(C)c1)C(=O)c1ccccc1S2(=O)=O (stereo unspecified) the results were Pf Dd2 growth 3.98µM*.
`CCOc1ccccc1NC(=O)Cn1c(-c2ccc(F)cc2)nc(C)c(CCO)c1=O` gave Pf Dd2 growth inactive.
OCCC1CN(Cc2cnn(-c3ccccc3)c2)CCN1Cc1cccs1 (stereo unspecified) was read as Pf Dd2 growth inactive.
Screening Cc1nc(-c2ccccc2)cc([C@H]2CN3CC[C@H]2C[C@@H]3CNC(=O)CCCC(=O)O)n1 returned Pf Dd2 growth 19.8%[44.1 µM].
`COc1ccc(C(=O)N2CCCC(c3nc(-c4cccnc4)no3)CCNC(=O)CC2)c(OC)n1` (stereo unspecified) gave Pf Dd2 growth inactive.
Screening CC(=O)NCC(=O)N1Cc2ccccc2CC2(CCCN2Cc2ccccc2)C1 (stereo unspecified) returned Pf Dd2 growth -16.9%.
`O=C1NCCCCCCN(S(=O)(=O)c2ccccc2)[C@H]2CCC[C@@H]12` gave Pf Dd2 growth -9.8%.
Screening NC1CCCCN(Cc2ccc(-c3ccn[nH]3)s2)C1 (stereo unspecified) returned Pf Dd2 growth -12.7%.
For COc1cccc(NC(=O)NC[C@H]2O[C@H](Cc3cc(CN4CCOCC4)on3)CC[C@@H]2O)c1 the results were Pf Dd2 growth 20.6%.
`CN1CCN(C(=O)Cc2c[nH]c3ncc(-c4cccc(Cl)c4)cc23)CC1` gave Pf Dd2 growth inactive.
For CCC1=Nc2cc(C(=O)NC3CCC(C)CC3)ccc2Sc2ccc(C)cc21 (stereo unspecified) the results were Pf Dd2 growth 10µM*.
For CN(C)c1nc2c(c(=O)[nH]1)CCN(Cc1ccccc1Cl)CC2 the results were Pf Dd2 growth -19.8%[5.79 µM].
`Cn1ncc(N2CCN(c3cc(C4CC(O)C4)nc(N)n3)CC2)cc1=O` (stereo unspecified) gave Pf Dd2 growth -18.0%.
Screening CCOC(=O)c1ccccc1NC(=O)c1cc2ccc3cccnc3c2[nH]1 returned Pf Dd2 growth -14.4%.
For Cc1cccn2c(=O)c(C(=O)NCCc3ccc(Cl)cc3)cnc12 the results were Pf Dd2 growth inactive.
Screening O=C(NCC1CCN(Cc2ccccc2Cl)CC1)c1cc2ccc3cccnc3c2[nH]1 returned Pf Dd2 growth 7.94µM*.
For CCNC(=O)NC[C@H]1C[C@@H]2CCN1C[C@@H]2c1cc(-c2ccc(N(C)C)cc2)nc(C)n1 the results were Pf Dd2 growth -4.3%[44.1 µM].
For COCCNC(=O)N1CCC2(C1)C(=O)N(C)c1ccc(OC)cc12 (stereo unspecified) the results were Pf Dd2 growth 13.2%.
Screening COc1ccc(C2=NN(CC(=O)NCc3ccccc3Cl)C(=O)CC2)cc1 returned Pf Dd2 growth 6.4%.
`CSc1cccc(NC(=O)CN2C(=O)NC3(CCS(=O)(=O)CC3)C2=O)c1` gave Pf Dd2 growth 20.6%.
For CN1CC(=O)N(c2ccccc2F)Cc2c1ncnc2N1CCN(c2ccccn2)CC1 the results were Pf Dd2 growth -16.2%.
Screening Cc1nc2ncccn2c1C(=O)N[C@H]1[C@H]2CCO[C@H]2[C@@H]1N(C)C returned Pf Dd2 growth 6.0%.
`CCCc1cc(CN(C)C(=O)c2cn(CC(=O)N(CC)CC)nn2)[nH]n1` gave Pf Dd2 growth 2.6%.
`Cc1ccc(C(=O)N[C@H]2CO[C@H]3[C@@H]2OC[C@@H]3Nc2nccc(C(C)(C)C)n2)cc1` gave Pf Dd2 growth 11.2µM*.
Screening Cc1cnn(C2(C(=O)O)CCN(S(=O)(=O)c3cnn(C)c3)CC2)c1 returned Pf Dd2 growth -12.5%.
Screening CN(C)c1nc(-c2ccccc2)nc2c1CCN(C(=O)C1CC1)C2 returned Pf Dd2 growth -10.6%.
Screening O=C(Nc1cc(F)ccc1F)N1CC(c2nnc(-c3ccncc3)o2)C2(CCOCC2)C1 (stereo unspecified) returned Pf Dd2 growth -9.2%.
Screening CCOc1ccccc1CNC(=O)c1c(C)sc2ccn(CC(C)C)c(=O)c12 returned Pf Dd2 growth -0.5%.
`COc1cc2c(cc1Oc1ccccc1)NC(=O)C21CCN(Cc2ccccc2)CC1` gave Pf Dd2 growth inactive.
Screening CC(=O)c1ccc(NC(=O)c2ccc3c(c2)N(Cc2cccc(Cl)c2)C(=O)c2ccccc2S3=O)cc1 (stereo unspecified) returned Pf Dd2 growth 11.2µM*.
Screening CCOc1ccc(S(=O)(=O)c2cn(C)c3ccccc3c2=O)cc1 returned Pf Dd2 growth -0.2%.
`O=C1CCN(C(=O)c2cccnc2)CCCC(c2nc(-c3ccccc3)no2)CCN1` (stereo unspecified) gave Pf Dd2 growth inactive.
`Cn1ncc2c(C(=O)NCCc3ccc(Cl)cc3)cc(-c3ccc([S+](C)(=O)[O-])cc3)nc21` gave Pf Dd2 growth -19.4%.
Screening N#Cc1ccc(S(=O)(=O)N2CCC[C@H]2C(=O)N2CCCCCCNC(=O)CC2)cc1 returned Pf Dd2 growth 8.2%.
For Cc1nc(-c2cccs2)cc([C@H]2CN3CC[C@H]2C[C@@H]3CNC(=O)c2ccc(N(C)C)cc2)n1 the results were Pf Dd2 growth 7.08µM*.
Screening Cc1c(C(=O)N2CCC3(CC2)CC(C(=O)O)N(C)C3)c[nH]c(=O)c1C#N (stereo unspecified) returned Pf Dd2 growth -19.8%.
`Cc1nc(-c2ccc(N(C)C)cc2)cc([C@H]2CN3CC[C@H]2C[C@@H]3COC(=O)Nc2ccc(C(C)C)cc2)n1` gave Pf Dd2 growth 3.98µM*.
`O=C(O)CC[C@@H]1CN(C(=O)c2ccc(CO)o2)CC[C@@H]1N1CCOCC1` gave Pf Dd2 growth 25.4%.
